This note sets out measurements from paper PMC12820563, “FoxP3 forms a head-to-head dimer in vivo and stabilizes its multimerization on adjacent microsatellites”.

Over roughly 16,000 sequences, “rpm ratio (pull-down/input)” has its median near 0.5; the highest 2% begin near 5.5. The sample as a whole holds a higher share of the highest values than the screen did.

The target in this assay is T1, MBP-FoxP3dN (Mus musculus, UniProt Q99JB6 188-423).
T1 sequence: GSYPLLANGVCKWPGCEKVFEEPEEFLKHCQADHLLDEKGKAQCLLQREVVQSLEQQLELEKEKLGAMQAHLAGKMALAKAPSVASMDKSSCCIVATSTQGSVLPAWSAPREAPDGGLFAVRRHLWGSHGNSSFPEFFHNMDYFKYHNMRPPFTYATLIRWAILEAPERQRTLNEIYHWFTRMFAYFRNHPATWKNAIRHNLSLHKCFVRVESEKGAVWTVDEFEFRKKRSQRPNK
Description: PD-seq (MBP pull-down with sequencing); 20 mM Tris-HCl pH 7.5, 100 mM NaCl, 1.5 mM MgCl2, 0.4 uM protein, 0.1 uM dsDNA library, 30 min, room temperature, amylose pull-down; high values mean tight binding. The following applies: protein: recombinant; tags: His6-MBP; chain copies: 2; dsDNA, one strand shown. A digest of the protocol: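 In Tris pH 7.5 buffer with NaCl and MgCl2, 0.4 µM His6-MBP-tagged mouse FoxP3 or FoxP1 fragment lacking the N-terminus, from E. coli, met 0.1 µM Klenow-filled double-stranded degenerate DNA library for 30 min at room temperature. Three washes on amylose resin followed capture of the complexes, then proteinase K release of DNA, PCR barcoding and Illumina sequencing. Binding is taken as pooled-replicate reads-per-million enrichment of pull-down relative to input.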
With “GATGATTGTTCTCCCAGCTGATGAATTTCCTCCCTCGAGTAAACAAATTTTCCTAATCTTTCTGTTCAAGCGCCATCTAC”, the binding signal was 0.223 RPM ratio (pull-down/input).

In the case of “GATGATTGTTCTCCCAGCTGATGAATTAGGATGTTCGAGTAAACAAATTTTCCTAATCTTTCTGTTCAAGCGCCATCTAC”, the binding signal was 0.82 RPM ratio (pull-down/input).

Turning to “GATGATTGTTCTCCCAGCTGATGAATTTATTTGATCGAGTAAACAAATTTTCCTAATCTTTCTGTTCAAGCGCCATCTAC”, the binding signal is 2.62 RPM ratio (pull-down/input).

For “GATGATTGTTCTCCCAGCTGATGAATTTTTGACCTCGAGTAAACAAATTTTCCTAATCTTTCTGTTCAAGCGCCATCTAC”, the binding signal was 0.237 RPM ratio (pull-down/input).

On to “GATGATTGTTCTCCCAGCTGATGAATTGTAAACATCGAGTAAACAAATTTTCCTAATCTTTCTGTTCAAGCGCCATCTAC”, for which the binding signal was 5.2 RPM ratio (pull-down/input).

Regarding “GATGATTGTTCTCCCAGCTGATGAATTTTTTAGTTCGAGTAAACAAATTTTCCTAATCTTTCTGTTCAAGCGCCATCTAC”, the binding signal is 0.299 RPM ratio (pull-down/input).

As for “GATGATTGTTCTCCCAGCTGATGAATTCAGCATCTCGAGTAAACAAATTTTCCTAATCTTTCTGTTCAAGCGCCATCTAC”, the binding signal was 6.49 RPM ratio (pull-down/input).

“GATGATTGTTCTCCCAGCTGATGAATTTCGCATGTCGAGTAAACAAATTTTCCTAATCTTTCTGTTCAAGCGCCATCTAC”: the binding signal is 5.75 RPM ratio (pull-down/input).

On to “GATGATTGTTCTCCCAGCTGATGAATTCGCATCCTCGAGTAAACAAATTTTCCTAATCTTTCTGTTCAAGCGCCATCTAC”, for which the binding signal was 5.74 RPM ratio (pull-down/input).

For the sequence “GATGATTGTTCTCCCAGCTGATGAATTTTTTGCGTCGAGTAAACAAATTTTCCTAATCTTTCTGTTCAAGCGCCATCTAC”, the binding signal is 0.525 RPM ratio (pull-down/input).

Turning to “GATGATTGTTCTCCCAGCTGATGAATTCAAAACCTCGAGTAAACAAATTTTCCTAATCTTTCTGTTCAAGCGCCATCTAC”, the binding signal is 0.276 RPM ratio (pull-down/input).

For “GATGATTGTTCTCCCAGCTGATGAATTATGCCATTCGAGTAAACAAATTTTCCTAATCTTTCTGTTCAAGCGCCATCTAC”, the binding signal is 5.9 RPM ratio (pull-down/input).

With “GATGATTGTTCTCCCAGCTGATGAATTGACGCATTCGAGTAAACAAATTTTCCTAATCTTTCTGTTCAAGCGCCATCTAC”, the binding signal is 5.74 RPM ratio (pull-down/input).

With “GATGATTGTTCTCCCAGCTGATGAATTGCGTATTTCGAGTAAACAAATTTTCCTAATCTTTCTGTTCAAGCGCCATCTAC”, the binding signal is 3.53 RPM ratio (pull-down/input).

“GATGATTGTTCTCCCAGCTGATGAATTTTGTATCTCGAGTAAACAAATTTTCCTAATCTTTCTGTTCAAGCGCCATCTAC”: the binding signal was 5.89 RPM ratio (pull-down/input).

Take “GATGATTGTTCTCCCAGCTGATGAATTCGCATTTTCGAGTAAACAAATTTTCCTAATCTTTCTGTTCAAGCGCCATCTAC”: the binding signal was 4.25 RPM ratio (pull-down/input).

Consider “GATGATTGTTCTCCCAGCTGATGAATTGTATTTTTCGAGTAAACAAATTTTCCTAATCTTTCTGTTCAAGCGCCATCTAC”, for which the binding signal is 3.78 RPM ratio (pull-down/input).

Take “GATGATTGTTCTCCCAGCTGATGAATTGGTTTATTCGAGTAAACAAATTTTCCTAATCTTTCTGTTCAAGCGCCATCTAC”: the binding signal was 4.04 RPM ratio (pull-down/input).

With “GATGATTGTTCTCCCAGCTGATGAATTTGCCTCTTCGAGTAAACAAATTTTCCTAATCTTTCTGTTCAAGCGCCATCTAC”, the binding signal is 2.52 RPM ratio (pull-down/input).

For the sequence “GATGATTGTTCTCCCAGCTGATGAATTCCTAACTTCGAGTAAACAAATTTTCCTAATCTTTCTGTTCAAGCGCCATCTAC”, the binding signal is 0.231 RPM ratio (pull-down/input).

Take “GATGATTGTTCTCCCAGCTGATGAATTTATATTATCGAGTAAACAAATTTTCCTAATCTTTCTGTTCAAGCGCCATCTAC”: the binding signal was 1.6 RPM ratio (pull-down/input).

Regarding “GATGATTGTTCTCCCAGCTGATGAATTCTTTGTCTCGAGTAAACAAATTTTCCTAATCTTTCTGTTCAAGCGCCATCTAC”, the binding signal was 0.413 RPM ratio (pull-down/input).

“GATGATTGTTCTCCCAGCTGATGAATTTGTAAAATCGAGTAAACAAATTTTCCTAATCTTTCTGTTCAAGCGCCATCTAC”: the binding signal was 0.357 RPM ratio (pull-down/input).

As for “GATGATTGTTCTCCCAGCTGATGAATTTTCGGCATCGAGTAAACAAATTTTCCTAATCTTTCTGTTCAAGCGCCATCTAC”, the binding signal was 0.816 RPM ratio (pull-down/input).

On to “GATGATTGTTCTCCCAGCTGATGAATTGTATCCTTCGAGTAAACAAATTTTCCTAATCTTTCTGTTCAAGCGCCATCTAC”, for which the binding signal is 1.61 RPM ratio (pull-down/input).

As for “GATGATTGTTCTCCCAGCTGATGAATTGGGAACTTCGAGTAAACAAATTTTCCTAATCTTTCTGTTCAAGCGCCATCTAC”, the binding signal is 0.252 RPM ratio (pull-down/input).

In the case of “GATGATTGTTCTCCCAGCTGATGAATTCAGCTGTTCGAGTAAACAAATTTTCCTAATCTTTCTGTTCAAGCGCCATCTAC”, the binding signal is 1.19 RPM ratio (pull-down/input).

As for “GATGATTGTTCTCCCAGCTGATGAATTATATATATCGAGTAAACAAATTTTCCTAATCTTTCTGTTCAAGCGCCATCTAC”, the binding signal is 1.27 RPM ratio (pull-down/input).

Take “GATGATTGTTCTCCCAGCTGATGAATTCCGATTGTCGAGTAAACAAATTTTCCTAATCTTTCTGTTCAAGCGCCATCTAC”: the binding signal is 1.93 RPM ratio (pull-down/input).

Take “GATGATTGTTCTCCCAGCTGATGAATTGTTTTTATCGAGTAAACAAATTTTCCTAATCTTTCTGTTCAAGCGCCATCTAC”: the binding signal is 3.74 RPM ratio (pull-down/input).

As to “GATGATTGTTCTCCCAGCTGATGAATTCAACAACTCGAGTAAACAAATTTTCCTAATCTTTCTGTTCAAGCGCCATCTAC”, the binding signal is 0.576 RPM ratio (pull-down/input).
